Each sequence was assayed against T1, GST-Nv-NF-kB (Ser allele) (Nematostella vectensis, UniProt A7UNT2 2-411) (assay: protein-binding microarray (PBM); PBM: ~300 nM protein, 6 mM HEPES pH 7.8, 80 mM KCl, 0.5 mM EDTA, 0.5 mM EGTA, 6% glycerol, 35 ng/ul poly-dIdC, 1% milk, 1 h, room temperature; Ap Aiptasia and Nv Nematostella (sea anemones) / Co Capsaspora / Aq Amphimedon (sponge) / Dm Drosophila / Hu human; RHD is the Rel homology domain; high values mean tight binding). Details: dsDNA, one strand shown.
T1 sequence: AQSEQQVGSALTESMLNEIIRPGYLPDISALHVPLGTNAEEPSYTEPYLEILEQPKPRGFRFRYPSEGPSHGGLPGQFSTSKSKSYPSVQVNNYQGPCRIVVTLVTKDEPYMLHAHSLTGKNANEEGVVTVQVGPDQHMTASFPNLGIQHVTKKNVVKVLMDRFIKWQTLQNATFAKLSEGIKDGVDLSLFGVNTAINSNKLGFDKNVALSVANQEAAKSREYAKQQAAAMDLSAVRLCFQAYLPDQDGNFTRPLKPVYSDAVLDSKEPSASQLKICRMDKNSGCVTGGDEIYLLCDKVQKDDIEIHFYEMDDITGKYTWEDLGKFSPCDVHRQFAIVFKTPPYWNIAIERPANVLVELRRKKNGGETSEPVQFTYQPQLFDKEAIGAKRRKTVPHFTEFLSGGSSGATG

| Sequence | binding signal [z-score] |
| --- | --- |
| CCGATTAACATCAGGGGATTTGATGATGTTAATCGGGTCTTGATTCGCTTGACGCTGCTG | 8.85 |
| CCGATTAACATCAAAAATCCCCTTGATGTTAATCGGGTCTTGATTCGCTTGACGCTGCTG | 13.5 |
| CCGATTAACATCAGGGGGAGTAATGATGTTAATCGGGTCTTGATTCGCTTGACGCTGCTG | 5.56 |
| CCGATTAACATCACTCATCCCCGTGATGTTAATCGGGTCTTGATTCGCTTGACGCTGCTG | 3.8 |
| CCGATTAACATCAGAATTCCCCATGATGTTAATCGGGTCTTGATTCGCTTGACGCTGCTG | 9.9 |
| CCGATTAACATCAATCCTCCCCCTGATGTTAATCGGGTCTTGATTCGCTTGACGCTGCTG | 5.85 |
| CCGATTAACATCACCCTTCCCCCTGATGTTAATCGGGTCTTGATTCGCTTGACGCTGCTG | 5.26 |
| CCGATTAACATCAGGGGACTCACTGATGTTAATCGGGTCTTGATTCGCTTGACGCTGCTG | 4.07 |
| CCGATTAACATCAGGGGGATTAATGATGTTAATCGGGTCTTGATTCGCTTGACGCTGCTG | 7.21 |
| CCGATTAACATCAGGGGGATAACTGATGTTAATCGGGTCTTGATTCGCTTGACGCTGCTG | 5.96 |
| CCGATTAACATCACGATTTCCCCTGATGTTAATCGGGTCTTGATTCGCTTGACGCTGCTG | 10.8 |
| CCGATTAACATCAAAATACTCCCTGATGTTAATCGGGTCTTGATTCGCTTGACGCTGCTG | 4.49 |
| CCGATTAACATCAGGGGAATTTATGATGTTAATCGGGTCTTGATTCGCTTGACGCTGCTG | 12.9 |
| CCGATTAACATCAGGGGGTTCCATGATGTTAATCGGGTCTTGATTCGCTTGACGCTGCTG | 5.6 |
| CCGATTAACATCAGGGGGATTCATGATGTTAATCGGGTCTTGATTCGCTTGACGCTGCTG | 8.48 |
| CCGATTAACATCACACAACCCCCTGATGTTAATCGGGTCTTGATTCGCTTGACGCTGCTG | 4.93 |
| CCGATTAACATCAATACTTCCCCTGATGTTAATCGGGTCTTGATTCGCTTGACGCTGCTG | 9.37 |
| CCGATTAACATCAAGATTTCCCATGATGTTAATCGGGTCTTGATTCGCTTGACGCTGCTG | 4.61 |
| CCGATTAACATCAAATTGTCCCCTGATGTTAATCGGGTCTTGATTCGCTTGACGCTGCTG | 6.62 |
| CCGATTAACATCAGGGTATTTTATGATGTTAATCGGGTCTTGATTCGCTTGACGCTGCTG | 7.61 |

| Sequence | binding signal [z-score] |
| --- | --- |
| CCGATTAACATCACAATCCCCCCTGATGTTAATCGGGTCTTGATTCGCTTGACGCTGCTG | 6.37 |
| CCGATTAACATCAGGGGAGTTACTGATGTTAATCGGGTCTTGATTCGCTTGACGCTGCTG | 4.83 |
| CCGATTAACATCAGGGGGAAGAATGATGTTAATCGGGTCTTGATTCGCTTGACGCTGCTG | 6.8 |
| CCGATTAACATCAGGGCCTCCCCTGATGTTAATCGGGTCTTGATTCGCTTGACGCTGCTG | 3.22 |
| CCGATTAACATCAAAGTCCCCCTTGATGTTAATCGGGTCTTGATTCGCTTGACGCTGCTG | 6.92 |
| CCGATTAACATCAGGGGGGTTAATGATGTTAATCGGGTCTTGATTCGCTTGACGCTGCTG | 4.14 |
| CCGATTAACATCAACTTCCCCCCTGATGTTAATCGGGTCTTGATTCGCTTGACGCTGCTG | 6.34 |
| CCGATTAACATCAGGGGGCTATATGATGTTAATCGGGTCTTGATTCGCTTGACGCTGCTG | 2.2 |
| CCGATTAACATCAAGGGGGAAAATGATGTTAATCGGGTCTTGATTCGCTTGACGCTGCTG | 10.6 |
| CCGATTAACATCAGGATACCCCCTGATGTTAATCGGGTCTTGATTCGCTTGACGCTGCTG | 4.35 |
| CCGATTAACATCACCAAATCCCCTGATGTTAATCGGGTCTTGATTCGCTTGACGCTGCTG | 9.44 |
| CCGATTAACATCAGGGGCCCCCCTGATGTTAATCGGGTCTTGATTCGCTTGACGCTGCTG | 2.88 |
| CCGATTAACATCAGGACTCCCCCTGATGTTAATCGGGTCTTGATTCGCTTGACGCTGCTG | 6.45 |
| CCGATTAACATCAAAACTTCCCCTGATGTTAATCGGGTCTTGATTCGCTTGACGCTGCTG | 12.1 |
| CCGATTAACATCAGGGGAACGCATGATGTTAATCGGGTCTTGATTCGCTTGACGCTGCTG | 6.49 |
| CCGATTAACATCAGGGGACTCCATGATGTTAATCGGGTCTTGATTCGCTTGACGCTGCTG | 4.65 |
| CCGATTAACATCAATTCCCCAGGTGATGTTAATCGGGTCTTGATTCGCTTGACGCTGCTG | 6.65 |
| CCGATTAACATCAGGGGAAGACCTGATGTTAATCGGGTCTTGATTCGCTTGACGCTGCTG | 6.51 |
| CCGATTAACATCAGGGCGCCCCCTGATGTTAATCGGGTCTTGATTCGCTTGACGCTGCTG | 3.38 |

— PMC5700166
